A short description of assay [1]: small molecules captured by biotinylated probe aFSTL3 – biochemical, small-molecule microarray, fluorescence 635/667, stem cell growth factor project, primary screen (AID 1064).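 Note: measures binding of the biotinylated anti-FSTL3 antibody to printed compounds.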 The note with it: higher = more signal.
A short description of assay [2]: binders from COS7 lysate, DM2A8 probe, primary screen, torsin A project, cell lysate, small-molecule microarray, fluorescence 635/667 (AID 1065). The note with it: higher = more signal, COS7 lysate expressing mutant human TOR1A.
A short description of assay [3]: small molecules captured by biotinylated probe aFGF2 – biochemical, small-molecule microarray, fluorescence 635/667, stem cell growth factor project, primary screen (AID 1067).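 Note: measures binding of biotinylated aFGF2 protein to printed compounds on slides; z-score merges feature fluorescence and signal-to-noise across triplicate slides.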 The note with it: higher = more signal.
A short description of assay [4]: small molecules captured by biotinylated probe aFGF10 – biochemical, small-molecule microarray, fluorescence 635/667, stem cell growth factor project, primary screen (AID 1071).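 Note: score merges 667 nm spot intensity and signal to noise from triplicate slides.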 To be noted: higher = more signal.
Assay [5] concerns the target Neurogenic locus notch homolog protein 2 (Homo sapiens) (UniProt Q04721). As to the kind of experiment: small molecules binding Notch2 protein – biochemical, small-molecule microarray, 635 nm fluorescence, stem cell growth factors, primary screen (AID 1073). The note with it: higher = more signal.
Assay [6] has as its target Pro-neuregulin-1, membrane-bound isoform (Homo sapiens) (UniProt Q02297). As to the kind of experiment: small molecules binding neuregulin-1 protein – biochemical, small-molecule microarray, fluorescence 635/667, psychiatric disease protein project, primary screen (AID 1075).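 Note: score combines 667 nm spot fluorescence with signal to noise.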 To be noted: NRG1 binding, 635 nm fluorescence, higher = more signal.
Assay [7] deals with Neuregulin-1 EGF-like domain. As to the kind of experiment: small molecules binding NRG1 EGF domain – biochemical, small-molecule microarray, 635 nm fluorescence, primary screen (AID 1081).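 Note: binding of the protein to compounds printed on small-molecule microarray slides.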 To be noted: higher = more signal.
Assay [8] is described as follows: FRG1 expression reporter modulators in myotubes – cell-based, C2C12 myotubes, firefly/Renilla luciferase, luminescence, FRG1 inhibition for FSHD, primary screen (AID 1084). The note with it: FRG1 promoter luciferase, higher = more signal, called active from +8 up or from −8 down.
A short description of assay [9]: small molecules captured by biotinylated probe aFST – biochemical, small-molecule microarray, fluorescence 635/667, stem cell growth factor project, primary screen (AID 1086).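 Note: score merges 667 nm fluorescence with signal-to-noise of each printed compound spot.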 To be noted: higher = more signal.
Assay [10] can be described thus: binders of probe aHhip on microarray, primary screen, stem cell growth factor project, biochemical, small-molecule microarray, fluorescence 635/667 (AID 1087).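 Note: score merges spot fluorescence at 667nm with spot signal to noise ratio.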 To be noted: higher = more signal.
In assay [11] the test system is PRMT1 (protein arginine N-methyltransferase 1). As to the kind of experiment: small molecules binding arginine methyltransferase PRMT1 – biochemical, small-molecule microarray, 635 nm fluorescence, primary screen (AID 1088).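 Note: binding of Prmt1 protein to compounds spotted on small-molecule microarray slides.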 The note with it: higher = more signal.
The nature of assay [12]: growth effects on S. cerevisiae YJM789 – YJM789 clinical isolate, OD600, 24 h, basal, primary screen (AID 1089).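 Note: growth of clinical yeast isolate S. cerevisiae YJM 789 seeded 1000 cells per well; test concentration not given here.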 To be noted: higher = more signal, called active from +8 up or from −8 down.
Assay [13] can be described thus: S. pombe growth modifiers, basal conditions – strain 972, OD600, 24 h, no modulator, primary screen (AID 1090).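 Note: basal condition with compound alone and no growth modifier present; test concentration not given here.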 To be noted: S. pombe 972 growth, higher = more signal, called active from +8 up or from −8 down.
A short description of assay [14]: budding yeast growth modifiers under rapamycin – strain BY4716, OD600, 96 h, primary screen (AID 1091). Note: test concentration not given here. To be noted: S. cerevisiae BY4716 + rapamycin, higher = more signal, called active from +8 up or from −8 down.
Assay [15] has as its target Torsin-1A-interacting protein 2 (Homo sapiens) (UniProt Q8NFQ8). As to the kind of experiment: small molecules binding lysate-expressed LULL1 – cell lysate, human LULL1 lysate, 635/667 nm fluorescence, primary screen (AID 1092).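 Note: probe is lysate of COS7 cells overexpressing human LULL1; score merges per-feature 667 nm fluorescence with signal-to-noise.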 To be noted: small-molecule microarray, hLULL1 lysate binding, 635 nm fluorescence; higher = more signal.
Assay [16] is described as follows: optical density change of DRC41 E. coli – strain DRC41, OD650, 24 h, E. coli filamentation project, primary screen (AID 1093).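 Note: MC1000 strain lacking acrAB efflux and sulA so SOS filamentation is blocked; test concentration not given here.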 The note with it: E. coli DRC41 growth, higher = more signal, called active from +8 up or from −8 down.
Assay [17] can be described thus: probe aLefty2 binding to arrayed compounds – biochemical, biotinylated probe, 635/667 nm fluorescence, primary screen (AID 1094).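 Note: score merges spot fluorescence near 667 nm with spot signal-to-noise ratio.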 The note with it: small-molecule microarray, higher = more signal.
The subject of assay [18] is Noggin (protein binding on small-molecule microarray). The experiment in a line: small molecules binding Noggin protein – biochemical, 635/667 nm fluorescence, primary screen (AID 1095).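 Note: score merges 667 nm feature fluorescence with signal to noise over triplicate slides.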 To be noted: 635 nm fluorescence, higher = more signal.
Assay [19] has as its target Neurogenic locus notch homolog protein 3 (Homo sapiens) (UniProt Q9UM47). The experiment in a line: small molecules binding NOTCH3 protein – biochemical, 635/667 nm fluorescence, primary screen (AID 1096). The note with it: small-molecule microarray, 635 nm fluorescence, higher = more signal.
A short description of assay [20]: probe aEGFR binding to arrayed compounds – biochemical, biotinylated probe, 635/667 nm fluorescence, primary screen (AID 1097).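 Note: probe is a biotinylated anti-EGFR antibody binding compounds printed on slides; score combines fluorescence near 667 nm and signal to noise of each spot.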 To be noted: small-molecule microarray, higher = more signal.

Activity calls are given as the source filed them.

Sequence of Neurogenic locus notch homolog protein 3 (Homo sapiens) (Q9UM47 whole entry, looked up): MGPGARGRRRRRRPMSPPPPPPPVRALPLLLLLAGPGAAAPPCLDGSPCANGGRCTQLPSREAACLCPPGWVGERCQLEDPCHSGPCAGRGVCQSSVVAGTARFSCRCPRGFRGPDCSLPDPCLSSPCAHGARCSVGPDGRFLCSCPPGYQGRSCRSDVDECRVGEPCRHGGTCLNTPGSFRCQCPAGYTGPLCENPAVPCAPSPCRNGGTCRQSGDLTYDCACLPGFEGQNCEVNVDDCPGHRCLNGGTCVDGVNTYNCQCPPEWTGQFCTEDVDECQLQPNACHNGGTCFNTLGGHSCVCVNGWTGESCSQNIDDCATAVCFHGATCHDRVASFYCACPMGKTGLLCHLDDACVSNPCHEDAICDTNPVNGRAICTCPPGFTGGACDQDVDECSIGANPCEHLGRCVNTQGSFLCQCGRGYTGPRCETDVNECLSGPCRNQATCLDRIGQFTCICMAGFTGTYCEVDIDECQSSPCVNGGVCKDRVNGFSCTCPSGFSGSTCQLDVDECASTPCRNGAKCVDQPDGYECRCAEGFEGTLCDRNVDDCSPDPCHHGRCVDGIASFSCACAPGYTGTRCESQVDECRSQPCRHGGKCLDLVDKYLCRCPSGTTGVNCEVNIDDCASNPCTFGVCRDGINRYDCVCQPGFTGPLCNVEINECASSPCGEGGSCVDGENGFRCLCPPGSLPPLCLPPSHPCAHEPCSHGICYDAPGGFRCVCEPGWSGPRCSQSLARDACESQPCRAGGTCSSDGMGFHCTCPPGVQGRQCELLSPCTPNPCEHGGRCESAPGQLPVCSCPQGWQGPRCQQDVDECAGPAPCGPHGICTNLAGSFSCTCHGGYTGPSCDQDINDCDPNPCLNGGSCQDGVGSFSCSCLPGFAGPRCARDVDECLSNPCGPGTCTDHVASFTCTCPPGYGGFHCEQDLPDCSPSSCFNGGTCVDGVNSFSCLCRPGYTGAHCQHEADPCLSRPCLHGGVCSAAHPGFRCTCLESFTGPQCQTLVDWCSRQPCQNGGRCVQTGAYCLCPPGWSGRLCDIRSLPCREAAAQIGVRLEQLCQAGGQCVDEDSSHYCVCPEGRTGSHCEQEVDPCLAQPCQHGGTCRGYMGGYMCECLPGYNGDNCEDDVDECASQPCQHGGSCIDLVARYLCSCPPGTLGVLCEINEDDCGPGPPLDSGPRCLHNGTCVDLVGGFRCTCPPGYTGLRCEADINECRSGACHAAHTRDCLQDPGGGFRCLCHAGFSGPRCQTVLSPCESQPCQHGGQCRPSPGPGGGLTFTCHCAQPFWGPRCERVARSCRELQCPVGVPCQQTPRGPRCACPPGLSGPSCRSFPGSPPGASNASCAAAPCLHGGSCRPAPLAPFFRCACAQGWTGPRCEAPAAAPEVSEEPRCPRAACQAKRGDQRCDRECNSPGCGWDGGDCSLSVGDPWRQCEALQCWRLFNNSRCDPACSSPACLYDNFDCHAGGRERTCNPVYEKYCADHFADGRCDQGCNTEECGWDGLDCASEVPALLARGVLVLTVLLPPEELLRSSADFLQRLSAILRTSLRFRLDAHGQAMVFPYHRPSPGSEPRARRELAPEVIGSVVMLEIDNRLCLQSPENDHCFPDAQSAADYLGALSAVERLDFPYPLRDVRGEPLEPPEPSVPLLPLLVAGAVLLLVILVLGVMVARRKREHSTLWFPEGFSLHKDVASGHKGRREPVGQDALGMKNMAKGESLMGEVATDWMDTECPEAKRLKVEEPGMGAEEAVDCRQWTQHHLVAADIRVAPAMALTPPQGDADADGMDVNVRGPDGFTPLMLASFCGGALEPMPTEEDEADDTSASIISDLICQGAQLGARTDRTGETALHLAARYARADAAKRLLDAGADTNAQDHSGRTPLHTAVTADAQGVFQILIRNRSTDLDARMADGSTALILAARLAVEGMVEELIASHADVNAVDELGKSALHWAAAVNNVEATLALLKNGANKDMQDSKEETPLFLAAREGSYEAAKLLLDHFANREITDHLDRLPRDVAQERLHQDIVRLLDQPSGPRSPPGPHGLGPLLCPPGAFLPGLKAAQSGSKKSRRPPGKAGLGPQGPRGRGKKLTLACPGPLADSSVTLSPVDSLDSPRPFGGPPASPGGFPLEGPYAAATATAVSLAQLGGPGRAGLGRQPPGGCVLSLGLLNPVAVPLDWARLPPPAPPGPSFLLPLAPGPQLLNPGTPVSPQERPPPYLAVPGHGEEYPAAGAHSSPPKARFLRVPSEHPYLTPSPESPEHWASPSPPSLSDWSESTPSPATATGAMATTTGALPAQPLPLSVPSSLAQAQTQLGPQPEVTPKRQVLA
Sequence of Neurogenic locus notch homolog protein 2 (Homo sapiens) (Q04721 whole entry, looked up, canonical isoform): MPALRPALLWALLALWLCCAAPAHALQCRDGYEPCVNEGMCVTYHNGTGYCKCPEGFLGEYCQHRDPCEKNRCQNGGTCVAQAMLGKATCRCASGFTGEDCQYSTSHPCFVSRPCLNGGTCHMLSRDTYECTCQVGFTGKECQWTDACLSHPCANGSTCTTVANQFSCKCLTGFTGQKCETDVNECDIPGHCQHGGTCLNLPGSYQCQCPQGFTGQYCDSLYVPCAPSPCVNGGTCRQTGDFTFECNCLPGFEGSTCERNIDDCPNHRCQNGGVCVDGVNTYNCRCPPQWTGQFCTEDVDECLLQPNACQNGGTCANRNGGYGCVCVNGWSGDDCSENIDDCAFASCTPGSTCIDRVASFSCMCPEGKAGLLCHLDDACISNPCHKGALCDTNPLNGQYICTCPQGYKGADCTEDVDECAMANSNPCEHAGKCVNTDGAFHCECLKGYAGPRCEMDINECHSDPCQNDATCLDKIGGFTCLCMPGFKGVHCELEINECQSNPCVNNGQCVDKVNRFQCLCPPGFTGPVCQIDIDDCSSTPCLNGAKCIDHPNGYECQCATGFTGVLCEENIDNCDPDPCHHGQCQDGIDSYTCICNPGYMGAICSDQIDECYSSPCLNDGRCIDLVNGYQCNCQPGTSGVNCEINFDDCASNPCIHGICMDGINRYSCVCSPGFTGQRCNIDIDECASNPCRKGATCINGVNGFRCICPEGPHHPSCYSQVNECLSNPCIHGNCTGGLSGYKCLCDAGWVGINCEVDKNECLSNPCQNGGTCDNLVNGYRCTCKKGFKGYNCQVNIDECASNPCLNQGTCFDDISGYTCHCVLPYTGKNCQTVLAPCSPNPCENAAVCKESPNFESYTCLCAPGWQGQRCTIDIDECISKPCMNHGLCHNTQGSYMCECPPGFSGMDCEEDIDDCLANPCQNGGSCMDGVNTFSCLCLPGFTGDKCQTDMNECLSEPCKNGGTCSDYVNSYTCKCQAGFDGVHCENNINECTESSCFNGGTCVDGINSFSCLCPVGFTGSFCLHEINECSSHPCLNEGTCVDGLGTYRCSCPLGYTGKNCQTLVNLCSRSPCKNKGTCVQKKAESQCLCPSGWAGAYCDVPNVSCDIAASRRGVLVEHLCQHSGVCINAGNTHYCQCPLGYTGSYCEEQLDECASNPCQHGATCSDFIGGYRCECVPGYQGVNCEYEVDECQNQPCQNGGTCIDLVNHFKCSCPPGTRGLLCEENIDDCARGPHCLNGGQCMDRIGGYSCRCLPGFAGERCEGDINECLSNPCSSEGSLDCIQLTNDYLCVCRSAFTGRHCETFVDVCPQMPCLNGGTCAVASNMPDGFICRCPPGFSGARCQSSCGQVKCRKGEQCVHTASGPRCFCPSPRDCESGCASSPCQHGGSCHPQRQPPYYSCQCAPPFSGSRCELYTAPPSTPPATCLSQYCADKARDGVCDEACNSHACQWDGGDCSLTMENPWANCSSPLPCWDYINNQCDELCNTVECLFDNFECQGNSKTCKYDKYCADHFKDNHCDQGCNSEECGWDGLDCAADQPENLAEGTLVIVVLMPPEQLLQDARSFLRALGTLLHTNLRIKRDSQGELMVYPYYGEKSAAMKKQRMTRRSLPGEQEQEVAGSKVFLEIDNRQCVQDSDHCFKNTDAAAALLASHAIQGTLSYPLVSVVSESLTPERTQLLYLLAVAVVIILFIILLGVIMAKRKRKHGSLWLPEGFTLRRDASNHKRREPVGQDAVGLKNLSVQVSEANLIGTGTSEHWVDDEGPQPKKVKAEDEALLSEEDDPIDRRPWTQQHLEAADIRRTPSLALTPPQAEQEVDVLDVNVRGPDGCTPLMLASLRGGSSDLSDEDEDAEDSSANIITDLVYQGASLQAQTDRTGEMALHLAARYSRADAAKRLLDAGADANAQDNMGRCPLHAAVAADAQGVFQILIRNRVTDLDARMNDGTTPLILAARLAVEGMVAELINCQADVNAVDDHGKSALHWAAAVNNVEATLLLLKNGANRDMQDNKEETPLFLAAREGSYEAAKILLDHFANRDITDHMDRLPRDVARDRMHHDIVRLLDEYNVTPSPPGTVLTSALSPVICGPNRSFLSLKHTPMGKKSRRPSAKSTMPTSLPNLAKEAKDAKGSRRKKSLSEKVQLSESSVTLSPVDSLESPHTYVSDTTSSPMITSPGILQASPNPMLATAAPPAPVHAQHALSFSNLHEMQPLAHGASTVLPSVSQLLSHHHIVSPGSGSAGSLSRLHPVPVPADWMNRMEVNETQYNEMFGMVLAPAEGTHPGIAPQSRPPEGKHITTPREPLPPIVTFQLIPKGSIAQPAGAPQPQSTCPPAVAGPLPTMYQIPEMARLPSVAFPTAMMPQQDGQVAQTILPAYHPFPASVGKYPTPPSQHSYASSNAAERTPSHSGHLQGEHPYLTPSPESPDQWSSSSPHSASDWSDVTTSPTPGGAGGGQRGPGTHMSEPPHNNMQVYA

`CCCNC(=O)OC[C@H]1O[C@H](CCON=C2[C@H]3CCn4c(=O)n(-c5ccccc5)c(=O)n4[C@H]3[C@H](O)[C@@H]3O[C@H]23)C=C[C@@H]1Oc1ccc(OC)cc1`: the composite z-score in [1] is -0.362; in assay [2], 0.447; in assay [3] it was -0.0885; in [4], 0.406; in assay [5] it was 0.774; in assay [6] it was -0.248. The composite z-score in [7] is 0.0894; in assay [9] it was 0.214; in assay [10], -0.0994; in assay [11], 0.615; in assay [15] it was 0.507; in assay [17] it was -0.234. Also, the composite z-score was 0.388 in [18], 0.242 in assay [19] and -0.253 in [20]. In addition, the z-score in assay [8] was -0.257 (inactive); in assay [12] it was -0.285 (inactive); in assay [13], 0.0063 (inactive); in assay [14], -0.0824 (inactive); in assay [16], 0.317 (inactive).

Turning to `NC(=O)NCC#Cc1ccc2c(c1)[C@]1(C(=O)N2)[C@H](c2ccc(O)cc2)N2[C@H](c3ccccc3)[C@H](c3ccccc3)OC(=O)[C@H]2[C@@H]1C(=O)N1CCCCCCC1`, the composite z-score was 2.38 in assay [1]; -0.206 in [2]; 0.242 in assay [3]; 0.122 in [4]; 0.617 in assay [5]; 0.467 in assay [6]. The composite z-score stood at 0.839 in [7]; 2.31 in [9]; 0.257 in [10]; 1.53 in assay [11]; 1.55 in assay [15]; 1.24 in [17]. Moreover, the composite z-score in assay [18] is 1.55; in [19] it was 1.01; in [20], 0.511. In addition, the z-score was -1.21 (inactive) in assay [8]; 1 (inactive) in assay [12]; -0.447 (inactive) in assay [13]; 1.24 (inactive) in assay [14]; 0.951 (inactive) in [16].

As to `COc1cccc([C@H]2Oc3ccc(OC)cc3C(=NOC(C)CN3CCCc4nc(C)c(C)cc43)[C@@H]2O)c1` (stereo not given in full), the composite z-score is -0.437 in [1]; 0.15 in assay [2]; -0.0316 in assay [3]; 0.32 in [4]; 0.687 in assay [5]; 0.146 in assay [6]. Besides, the composite z-score in assay [7] is 0.541; in assay [9] it was -0.055; in [10], 0.154; in assay [11], 1.32; in assay [15] it was 0.605; in assay [17], 0.027. The composite z-score is 0.0233 in assay [18], 0.522 in assay [19] and 0.0506 in assay [20]. The z-score in assay [8] is 2.49 (inactive); in assay [12], -0.906 (inactive); in [13], -0.912 (inactive); in [14], -1.19 (inactive); in assay [16], 0.732 (inactive).

As for `COC(=O)CC=C[C@@H](C)[C@@H](C=NO[C@@H](C)c1cc(-c2c(C)cc(C)cc2C)no1)OC`, the composite z-score in [1] is 1.46; in assay [2] it was -1.99; in assay [3] it was -0.159; in assay [4], -0.806; in [5], -1.69; in assay [6], -0.674. For the same compound, the composite z-score was -0.714 in assay [7]; -0.358 in assay [9]; -0.0672 in [10]; -1.43 in [11]; -1.2 in assay [15]; -0.047 in assay [17]. The composite z-score was -0.119 in assay [18], -0.75 in assay [19] and -0.419 in assay [20]. Moreover, the z-score was 0.8 (inactive) in assay [8]; -0.0365 (inactive) in assay [12]; -0.875 (inactive) in assay [13]; 0.599 (inactive) in assay [14]; -0.622 (inactive) in [16].

`CC(CCN1CCc2nc(-c3ccccc3)c(-c3ccccc3)cc2C1)=NO[C@H](C)c1cn([C@@H]2COC[C@H]2O)nn1`: the composite z-score in assay [1] is -0.388; in assay [2], 1.4; in assay [3], -0.0867; in assay [4], 0.259; in assay [5] it was 0.295; in [6], 0.646. In addition, the composite z-score in [7] is 1.03; in [9] it was 0.133; in assay [10], -0.0237; in assay [11], 1.49; in assay [15], 2.03; in assay [17], 0.0218. Further, the composite z-score was 0.224 in assay [18], 0.299 in assay [19] and -0.137 in [20]. The z-score in [8] is -0.203 (inactive); in [12], -0.0653 (inactive); in [13] it was -1.35 (inactive); in [14], -4.33 (inactive); in [16], 0.364 (inactive).

The values are drawn from PubChem BioAssay.
